About 83,000 compounds went through this panel and 20% of them were active in at least one assay; those are over-represented in the sample as a whole.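 Values shown are percent growth following 48 h exposure of cells in 96-well plates to a single concentration of compound; below 10 was considered active.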 Unmarked numbers belong to inactive results. Calls of active or inactive are those of the source.
Experiments:
Test in all cases: NCI-60 one-dose screen, 48 h (100 = growth as untreated, 0 = no growth, -100 = all killed)
Details in all cases: 10 µM unless noted
[1] = test system: SR leukemia
[2] = test system: RPMI-8226 leukemia
[3] = test system: OVCAR-8 ovarian
[4] = test system: OVCAR-5 ovarian
[5] = test system: SK-OV-3 ovarian
[6] = test system: IGROV1 ovarian
[7] = test system: OVCAR-3 ovarian
[8] = test system: HS 578T breast
[9] = test system: NCI/ADR-RES ovarian
[10] = test system: OVCAR-4 ovarian

| Structure (SMILES) | growth [1] | growth [2] | growth [3] | growth [4] | growth [5] | growth [6] | growth [7] | growth [8] | growth [9] | growth [10] |
| --- | --- | --- | --- | --- | --- | --- | --- | --- | --- | --- |
| C#Cc1cccc(NC(=O)c2ccccc2NC(=O)CCl)c1 | 62.1% [8.25 µM] | 99.5% [8.25 µM] | 60.6% [8.25 µM] | 118% [8.25 µM] | 95.2% [8.25 µM] | -26.1% [8.25 µM] (active) | 90.6% [8.25 µM] | 69.3% [8.25 µM] | 81.1% [8.25 µM] | – |
| C(=N/Nc1ncc(-c2cc3cc(-c4ccccc4)ccc3o2)s1)/c1cccs1 | 79% | 70.4% | 99.5% | 93.9% | – | 102% | 97.1% | 107% | 101% | 89.6% |
| Cc1cc(N2CCOCC2)nc(N[C@@H]2CCC[C@H](Nc3ccnc4cc(Cl)ccc34)C2)n1 | -36.9% (active) | -45.6% (active) | 5.36% (active) | 49.4% | 64.4% | 26.4% | 22.6% | -11.1% (active) | 18.2% | – |
| C#CCOc1ccc2ncnc(N3CCC(NC(=O)CCl)CC3)c2c1 | 62.6% [8.25 µM] | 44.4% [8.25 µM] | 76.3% [8.25 µM] | 100% [8.25 µM] | 69.6% [8.25 µM] | 51.4% [8.25 µM] | 68.2% [8.25 µM] | 46.7% [8.25 µM] | 88.2% [8.25 µM] | – |
| FC(F)(F)c1nc2c(NCc3ccc(-c4ccccc4)cc3)cccc2[nH]1 | 7.78% (active) | 45% | 77.2% | 96.1% | 89.1% | 85.8% | 64.9% | 71.7% | 81% | – |
| COc1ccc(S(=O)(=O)N2CCN(C)CC2)cc1NC(=O)c1[nH]c(C)c2c1CCCCC2=O | 58.2% | 32.6% | 63% | 59.5% | 44.7% | 47% | 66.6% | 28.9% | 96.9% | – |
| OC(c1cc2cc(Cl)c(Cl)cc2c2cc(C(F)(F)F)ccc12)C1CCCCN1 (centres undefined) | -59.9% (active) | -37.1% (active) | -71.3% (active) | -41.6% (active) | 34% | -64.9% (active) | -90.3% (active) | -50.4% (active) | -79.1% (active) | – |
| COc1cc2c(cc1-c1c(C)noc1C)ncc1nc(C3CCCCC3)n([C@H](C)COC(F)F)c12 | 17.9% | 18.9% | 42% | 75.1% | 12.5% | 37.8% | 37.3% | 18.9% | 38.2% | – |
| COc1cc(Nc2cc(C)nc(N3CCN(c4ccnc5cc(Cl)ccc45)CC3)n2)cc(OC)c1 | -4.09% (active) | -13.5% (active) | 12.7% | 24.8% | 15.4% | – | 6.15% (active) | 18.2% | – | – |
| Cn1c(NCCc2ccc(O)c(O)c2)nc2c1c(=O)n(Cc1ccc(Br)cc1)c(=O)n2C | 61.6% | 25.6% | 71.9% | 99.4% | – | 37.7% | 69.4% | 95.3% | 82.5% | 53.2% |
| Nc1n[nH]c2ccc([C@@H]3Nc4ccc5[nH]ncc5c4[C@H]4C5C=CC(C5)[C@@H]34)cc12 (some centres undefined) | 11.6% | 44.7% | 27.1% | 29.5% | 42.6% | 16.6% | 7.18% (active) | 3.92% (active) | -27.5% (active) | – |
| COC(=O)c1ccc(Cn2cnc3c(N)ncnc32)cc1 | 104% | 104% | 112% | 115% | 107% | 126% | 118% | 95.4% | 110% | – |
| N#CN1CCC[C@H]1C(=O)N1CCc2c(-c3[nH]nc4ncccc34)cccc21 | 6.84% (active) | 18.1% | 1.11% (active) | 56.3% | – | – | -32% (active) | -2.6% (active) | 8.38% (active) | 18.5% |
| COc1ccc(/C=C2\Oc3cc(OCCCCN4CCCC4)ccc3C2=O)cc1 | -25.3% (active) | 80.7% | 91.1% | 93.4% | 113% | 81.2% | 94.3% | 90.9% | 95.1% | – |
| CSc1ccc(-c2ccccc(=O)c2O)cc1 | 5.18% (active) | 10.1% | 14.6% | 52.9% | 11.8% | 12.7% | 25.1% | 56.4% | 5.46% (active) | – |
| COc1ccc(NC(=O)c2ccc(/C=C/C(=O)c3ncc[nH]3)cc2)cc1 | 13.4% | 16.7% | 64.7% | 107% | 96.9% | 78% | 31.1% | 94.7% | 77.4% | – |
| O=C1CC[C@H](c2ccc(O)c3c2C(=O)[C@@H]2O[C@@H]2C3=O)c2cccc(O)c21 | 2.02% (active) | -3.81% (active) | 43.5% | 99.6% | – | 90% | -9.05% (active) | 98.4% | 90% | 72.4% |
| c1ccc(CCNc2ncnc3[nH]ncc23)cc1 | 107% | 67% | 95% | 82.5% | 109% | 83.5% | 108% | 66.3% | 97.9% | – |
| Clc1ccc2c(NCCNc3nc(N4CCOCC4)nc4ccccc34)ccnc2c1 | -23.5% (active) | -37% (active) | -25.8% (active) | 51.8% | -37.8% (active) | 48.8% | -75% (active) | -13.9% (active) | 47.9% | – |

| Structure (SMILES) | growth [1] | growth [2] | growth [3] | growth [4] | growth [5] | growth [6] | growth [7] | growth [8] | growth [9] | growth [10] |
| --- | --- | --- | --- | --- | --- | --- | --- | --- | --- | --- |
| COc1ccc(-c2n[nH]nc2-c2csc3ccccc23)cc1OC | 21.3% | 34.8% | 36.9% | 66.2% | – | 48.8% | 11.9% | 6.17% (active) | 13.5% | 49% |
| COc1ccc(/C=C\c2cc(OC)c(OC)c(OC)c2)cc1OC(=O)c1cccc(Cn2cc(CCOC(=O)[C@H](N)Cc3cn(C)c4ccccc34)nn2)c1 | -0.0904% (active) | 25.9% | 23% | 41% | – | 16.2% | 1.65% (active) | 26.9% | 6.28% (active) | 20.9% |
| Cc1ccc2c(C(C[N+](=O)[O-])c3ccccc3F)c(-c3ccccc3)[nH]c2c1 (centres undefined) | 25.8% | 51.5% | 56.5% | 74.4% | 31.5% | 32% | 13.2% | 33.8% | 23.9% | – |
| CCOc1nc(-c2ccccc2)cc2c(O)c(C(=O)N/N=C/c3ccc(O)cc3O)[nH]c(=O)c12 | 27% | 38% | 14.5% | 43.6% | 41.6% | 15.6% | 30.9% | 82.9% | -40.1% (active) | – |
| O=C1C=C(O)C(=O)C(CC2=C(O)C(=O)C=C(O)C2=O)=C1O | 103% | 107% | 105% | 91% | – | 109% | 108% | 99.4% | 99.6% | – |
| CCCCC(=O)OCC1OC(n2cnc3c(=S)nc[nH]c32)C(OC(=O)CCCC)C1OC(=O)CCCC (centres undefined) | 24.5% | – | -23.2% (active) | 32.3% | – | – | 22% | 38.1% | 19.6% | 29.8% |
| CC(=O)OCCC/C(=C/c1cc2ccccc2c2ccccc12)[N+](=O)[O-] | -45.8% (active) | – | – | -95.1% (active) | 44.7% | – | -99.1% (active) | -46.2% (active) | -29.4% (active) | 0.455% (active) |
| CCCOc1ccc2nc(NC(=O)OC)[nH]c2c1 | – | 7.83% (active) | 3.91% (active) | 39.2% | 4.92% (active) | 36.9% | -46.8% (active) | 29.8% | -6.3% (active) | 53.3% |
| N#Cc1c(-c2ccc(Cl)cc2)nc(NN=Cc2ccco2)nc1N1CCOCC1 | – | 66.5% | 87.9% | 76.9% | 49.4% | 25.9% | 66.6% | 68.2% | – | 65.9% |
| COc1cc2nc(N3CCCC3)nc(NCCc3ccccc3)c2cc1OC | – | -21.8% (active) | 65.6% | 39.5% | 84.7% | 70.3% | 82.5% | 98.4% | – | -2.44% (active) |
| CC(=O)O[C@H]1CC[C@]2(C)[C@H]3CC=C4[C@@H]5CC(C)(C)CC[C@]5(C(=O)NCCNCCNCCN)CC[C@@]4(C)[C@]3(C)CC[C@H]2C1(C)C | – | -23.7% (active) | -0.659% (active) | 10% | 101% | 46.9% | -30.6% (active) | 92.2% | – | 34.9% |
| Cc1cc2nc3[nH]c4ccccc4c3nc2cc1C | 14.2% | – | 62.3% | 102% | 86.2% | -6.27% (active) | 92% | 1.63% (active) | 78.9% | 82.8% |
| CCCN1CCN(c2ccc3nc(-c4ccc5nc(-c6ccc(OCC)cc6)[nH]c5c4)[nH]c3c2)CC1 | – | -38.8% (active) | 0.816% (active) | 62% | 67.7% | 52.1% | -83.5% (active) | 70.4% | – | -34.6% (active) |
| OCCN1CCN(c2nc(Nc3ccc(-c4nc5ccccc5[nH]4)cc3)c3cn[nH]c3n2)CC1 | – | -48.5% (active) | -91% (active) | -76.2% (active) | -95.9% (active) | -78% (active) | -82.3% (active) | -47% (active) | – | -74.6% (active) |
| CC1(C)CC[C@]2(C(=O)Nc3ccccn3)CC[C@]3(C)C(=CC[C@@H]4[C@@]5(C)C/C(=C/c6cccnc6)C(=O)C(C)(C)[C@@H]5CC[C@]43C)[C@H]2C1 | – | 13.3% | 29.3% | 56.4% | 74% | 52.8% | 35.4% | 63.4% | 42.2% | 26.7% |
| COc1ccc(-c2nc3ccc(-c4nc5ccc(N6CCN(C)CC6)cc5[nH]4)cc3[nH]2)cc1OC | – | 110% | 55.8% | 99.1% | 74.2% | 79.6% | 30.4% | 72.2% | – | 68.4% |
| CCN=C1C=CC(=C(c2ccc(N)cc2)c2ccc(N(CC)CC)c(C)c2)C=C1 | – | -30.8% (active) | 1.54% (active) | 18.2% | 6.51% (active) | 11.6% | -28.9% (active) | -24.6% (active) | 67.7% | 24.2% |
| CCOC(=O)c1c(C)oc2ncnc(N3CCN(C(=O)COc4ccc(SC)cc4)CC3)c12 | – | 81.6% | 87.6% | 98.2% | 86.1% | 90.4% | 100% | 81.7% | 85.7% | 75% |

Source: PubChem BioAssay (NCI)
